± gives the standard deviation.
What follows are sequences tested on MILI (PIWIL2) piRISC loaded with piRNA #1 (26 nt) (assay: pre-steady-state target cleavage rate (min^-1); guide: piRNA #1 5'p-UGAGGUAGUAGGUUGUAUAGUAUCCA; MIWI and MILI are mouse PIWI proteins and EfPiwi is from a freshwater sponge; tags in brackets are library labels; higher = faster piRNA-guided slicing of the target). Conditions: auxiliary factor: 500 nM mouse GTSF1.
Procedure: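 Cleave-'n-Seq: a library of target RNAs (target site embedded in constant flanks, ACAGCATTCCGCGTTAGTGATATCCG... 5' flank; DNA-blocked outside the site) at 0.1 nM was incubated with 1 nM active mouse MILI or MIWI piRISC (synthetic 5'-monophosphorylated piRNA guide) with or without 500 nM mouse GTSF1 at 33 °C for 1 min to 16 h. Uncleaved targets were sequenced and normalised to non-target controls, and the pooled three trials were fitted to a burst-and-steady-state model to give the pre-steady-state cleavage rate (min^-1; k3 is constrained to at most 1e-4). Sequence is the target site only; target names encode pairing extent (gX:gY) and contiguous / 1-mismatch / 2-mismatch / bulge geometry. Fits with R² ≤ 0 are excluded.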

Sequence	pre-steady-state target cleavage rate
GGAGACCUAUGUAUACAUCCUACUACCUGA	0.0651 ± 0.017
GGAGACCUAUGUAUACAACCUUCAACCUCA	0.00276 ± 0.0024
GGAGACCUAUCUAUACAACCUUCUACCACA	0.00592 ± 0.0023
GGAGUGGAUACUUUACAACCUACAACCUCA	0.0647 ± 0.0091
GGAGAGGAUACUAUACAACCUGCUACCUCA	0.066 ± 0.0089
GGAGACCUAUGUAUUCAACCUACUACCUCA	0.0588 ± 0.0091
GGAGACCAUACUAAAGAACCUACUACCUCA	0.11 ± 0.012
GGAGACCUAUGAUAACAUCCUACUACCUCA	0.00447 ± 0.0023
GGAGACCUAUGAAUACAACCUAUUACCUCA	0.00604 ± 0.003
GGAGUGGAAACUAUACAACCUACUACCUGA	0.105 ± 0.023
GGAGACCUAUCUAUACAACCUUACUACCUCA	0.00278 ± 0.0026
GGAGUGGAUACGUAUACAACCUACUACCUCA	0.111 ± 0.0099
GGAGAGGAUACUAUUCAAGCUACUACCUCA	0.131 ± 0.014
GGAGUGGAUACUAUAGAACCUUCUACCUCA	0.00415 ± 0.0015
GGAGACCUAACUAUACAAGCUACAACCUCA	0.182 ± 0.026
GGAGACCUUAGUAUACAACCUACUUCCUCA	0.0515 ± 0.014
GGAGAGGAUACUAUACAACCUCACUACCUCA	0.00456 ± 0.0027
GGAGACCUAUGUAUACAGCCUACUACCUCA	0.0196 ± 0.0053
GGAGACCUAUGUAUACAACGAACUACCUCA	0.00287 ± 0.002
GGAGACGAUAGUAUACAACCUUCUACCUCA	0.00961 ± 0.003

Sequence	pre-steady-state target cleavage rate
GGAGUGGAUAGUAUACAACCUACUAGCUCA	0.00679 ± 0.003
GGAGAGGAUACUAUACAACCUACUACCCUCA	0.11 ± 0.017
GGAGACCUUACUAUACAACCUACUACCAGA	0.107 ± 0.017
GGAGACCUAUCUAUACAACCUACUACCUUA	0.103 ± 0.015
GGAGACGAUACUAUAGAACCUACUACCACA	0.0976 ± 0.015
GGAGACGAUACUAUACAACCUACUACCUGCA	0.203 ± 0.021
GGAGACCUAUCUAUACAACCUACUACUCA	0.0936 ± 0.013
GGAGACCUAUGAUUACAACCUACUACCUCC [g2:g17:cont:t1C]	0.00979 ± 0.0034
GGAGACCUAUGAUUACAAACUACUACCUCA	0.0225 ± 0.0059
GGAGACCUAUGAAUACAACCUAAUACCUCA	0.00363 ± 0.0026
GGAGACCAUUGUAUACAACCUACUACCUCA	0.0325 ± 0.0067
GGAGACCUUACUAUACAACCUACUAGCUCA	0.145 ± 0.02
GGAGACCUAUGAAUACAACCUACUACCUCC [g2:g18:cont:t1C]	0.0111 ± 0.0027
GGAGACCUAACUAAACAUCCUACUACCUCA	0.216 ± 0.036
GGAGACCUAUGAUAACAACCUACUACCUCG [g2:g16:cont:t1G]	0.00536 ± 0.0027
GGAGAGGAUACUUUUCAACCUACUACCUCA	0.145 ± 0.011
GGAGACCUAUGUAUACAACCUACUACACUCA	0.12 ± 0.018
GGAGUGGAUACUAUAGAACCUACUACCACA	0.0519 ± 0.0082
GGAGAGGAUACUAUACAACUUACUACCUCA	0.0186 ± 0.0027
GGAGACGAUACAAUUCAACCUACUACCUCA	0.147 ± 0.01

Source: the supplement of paper PMC10338343
